Source: PubChem BioAssay (NCATS)
Records with an inconclusive call do not appear. Activity calls are given as the source filed them. The call rests on the fitted dose curve; in most records, active means well fitted curve in the direction sought with a large enough effect; inconclusive means small, poorly fitted or top-dose-only effect, or another doubt; inactive means no such curve, though single readings can be large; an effect the other way counts as inactive or inconclusive.

Legend:
[1] = target: Calcium and integrin-binding protein 1 (Homo sapiens) (UniProt Q99828); assay: Primary qHTS for Identification of Calcium Integrin Binding Protein 1 (CIB1) Competitor (AID 1508620); settings: CIB1-GST / FITC-alphaIIb peptide fluorescence polarization; series mostly up to 57.7 µM;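 further: GST tagged CIB1 binding a fluorescein labelled alphaIIb integrin peptide tracer; top concentration of the series differs between compounds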
In short: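 Fluorescence polarization competition: CIB1-GST (1 uM final) preincubated with compound 15 min at room temperature, then FITC-labeled alphaIIb peptide (100 nM final) added for another 15 min. Polarization read at Ex 480/Em 540.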

[2] = Primary qHTS for inhibitors of nuclear receptor binding SET domain protein 2 (NSD2) in an isogenic RCH-ACV NSD2 p.E1099K mutant (9B) (AID 1645876); settings: RCH-ACV NSD2 E1099K (9B) viability, CellTiter-Glo, 72 h; series mostly up to 44.9 µM; further: nearly all actives have a fitted effect of over 70% in size
[3] = Primary qHTS for inhibitors of nuclear receptor binding SET domain protein 2 (NSD2) in an RCH-ACV wild type WT cells (2C) (AID 1645877); settings: RCH-ACV (leukaemia line) NSD2 WT (2C) viability, CellTiter-Glo, 72 h; series mostly up to 44.9 µM; further: nearly all actives have a fitted effect of over 70% in size
On the % scale 0 is the no-effect control and ±100 the full control effect.

Chain of Calcium and integrin-binding protein 1 (Homo sapiens) (Q99828 whole entry, looked up): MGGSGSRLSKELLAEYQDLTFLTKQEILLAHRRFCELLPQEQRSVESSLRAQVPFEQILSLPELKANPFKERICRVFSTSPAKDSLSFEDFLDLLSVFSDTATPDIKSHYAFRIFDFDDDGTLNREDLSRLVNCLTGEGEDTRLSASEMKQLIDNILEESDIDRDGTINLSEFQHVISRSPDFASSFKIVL

C[C@H]1CCN2C[C@]34C[C@@]5(C(=O)Nc6c5ccc5c6OC=CC(C)(C)O5)C(C)(C)C3C[C@]12C(=O)N4C (stereo partly specified)
inactive: Potency [1] | Potency [2] | Potency [3]

COc1cc(C(=O)OC[C@H]2O[C@@H](OC(C)(C)C(=O)O)[C@H](O)[C@@H](O)[C@@H]2O)cc(OC)c1O
inactive: Potency [1] | Potency [2] | Potency [3]

CN(C)CCC[C@]1(c2ccc(F)cc2)OCc2cc(C#N)ccc21
inactive: Potency [1] | Potency [2] | Potency [3]

CC1=CC(=O)CC(C)(C)C1CO[C@@H]1O[C@H](CO)[C@@H](O)[C@H](O)[C@H]1O (stereo partly specified)
inactive: Potency [1] | Potency [2] | Potency [3]

CC1C(O)C(O)C2C(C(=O)OCCc3ccc(O)cc3)=COC(O[C@@H]3O[C@H](CO)[C@@H](O)[C@H](O)[C@H]3O)C12 (stereo partly specified)
inactive: Potency [1] | Potency [2] | Potency [3]

CC(CC12CCCN1C(=O)C1CCCN1C2=O)OC(N)=O (stereo unspecified)
inactive: Potency [1] | Potency [2] | Potency [3]

Oc1ccc(CC2NCCc3cc(O)c(O)cc32)cc1 (stereo unspecified)
inactive: Potency [1] | Potency [2] | Potency [3]

CC[C@H]1OC(=O)[C@H](C)C(=O)[C@H](C)[C@@H](OC2O[C@H](C)C[C@H](N(C)C)[C@H]2O)[C@@H](C)C[C@@H](C)C(=O)/C=C/[C@]1(C)O (stereo partly specified)
inactive: Potency [1] | Potency [2] | Potency [3]

COc1cc(O)cc(C)c1C(=O)O[C@H]1[C@@H](O)[C@@H](n2ccc(=O)[nH]c2=O)O[C@@H]1CO
inactive: Potency [1] | Potency [2] | Potency [3]

CC1=CC(=O)CC(C)(C)C1CCC(C)O[C@@H]1O[C@H](CO)[C@@H](O)[C@H](O)[C@H]1O (stereo partly specified)
inactive: Potency [1] | Potency [2] | Potency [3]

CC(CCc1ccc(O)cc1)O[C@@H]1O[C@H](CO[C@@H]2OC(CO)[C@H](O)[C@H]2O)[C@@H](O)[C@H](O)[C@H]1O (stereo partly specified)
inactive: Potency [1] | Potency [2] | Potency [3]

CC(C)CC(=O)O[C@@H]1O[C@H](CO)[C@@H](O[C@H]2O[C@H](C)[C@@H](N[C@H]3C=C(CO)[C@@H](O[C@H]4O[C@H](CO)[C@@H](O[C@H]5O[C@H](CO)[C@@H](O[C@H]6O[C@H](CO)[C@@H](O)[C@H](O)[C@H]6O)[C@H](O)[C@H]5O)[C@H](O)[C@H]4O)[C@H](O)[C@H]3O)[C@H](O)[C@H]2O)[C@H](O)[C@H]1O
inactive: Potency [1] | activity change, negative = viability loss [2] 3.07% [at 9.23 µM] | outcome [3] inactive [at 9.23 µM]

COC(=O)C1=CO[C@@H](O[C@@H]2O[C@H](CO)[C@@H](O)[C@H](O)[C@H]2O)[C@@H]2[C@@H](C(=O)O)CC[C@H]12
inactive: Potency [1] | Potency [2] | Potency [3]

CC(C)c1ccc2c(c1)C(O)CC1C(C)(CO)CCCC21C (stereo unspecified)
inactive: Potency [1] | Potency [2] | Potency [3]

C=C(COC(=O)CC(C)C)C1Cc2cc(C(C)=O)ccc2O1 (stereo unspecified)
inactive: Potency [1] | Potency [2] | Potency [3]

C[C@@H]1O[C@@H](O[C@H]2[C@H](O)[C@@H](O)[C@H](OC(=O)[C@]34CCC(C)(C)C[C@H]3C3=CCC5[C@@]6(C)CC[C@H](O[C@@H]7O[C@H](C(=O)O)[C@@H](O)[C@H](O)[C@H]7O)C(C)(C)C6CC[C@@]5(C)[C@]3(C)CC4)O[C@@H]2CO)[C@H](O)[C@H](O)[C@H]1O (stereo partly specified)
inactive: Potency [1] | activity change, negative = viability loss [2] -5.91% [at 9.23 µM] | activity change, negative = cell killing [3] -1.6% [at 9.23 µM]

C[C@@]1(O)[C@H](O)[C@@H](CO)O[C@H]1n1cnc2c(=O)[nH]c(N)nc21
inactive: Potency [1] | Potency [2] | Potency [3]

CC(C)(O)/C=C/C(=O)[C@](C)(O)[C@H]1[C@H](O)C[C@@]2(C)[C@@H]3CC=C4[C@@H](C=C(O[C@@H]5O[C@H](CO)[C@@H](O)[C@H](O)[C@H]5O)C(=O)C4(C)C)[C@]3(C)C(=O)C[C@]12C
inactive: Potency [1] | Potency [2] | Potency [3]

C[C@H]1CC(=O)C2=C(C1)C(O)C(O)[C@@]1(O)[C@H]2C(=O)c2cccc(O)c2[C@@H]1O (stereo partly specified)
inactive: Potency [1] | Potency [2] | Potency [3]

COC(=O)C1=CO[C@@H](O[C@@H]2O[C@H](CO)[C@@H](O)[C@H](O)[C@H]2O)C2C1CC(O)C2C (stereo partly specified)
inactive: Potency [1] | Potency [2] | Potency [3]

C=C1CC2C(C)(CCC(=O)O)C(C(C)(C)O)CCC2(C)C2(C(=O)OC)C(=O)C(C)(O)C(=O)C12C (stereo unspecified)
inactive: Potency [1] | Potency [2] | Potency [3]

O=C(CCc1ccccc1)c1c(O)c([C@@H]2O[C@H](CO)[C@@H](O)[C@H](O)[C@H]2O)c(O)c([C@@H]2O[C@H](CO)[C@@H](O)[C@H](O)[C@H]2O)c1O
inactive: Potency [1] | Potency [2] | Potency [3]

CC1(C)C2CC[C@@]34CC(CC[C@H]3[C@]2(C)CC[C@@H]1O[C@@H]1O[C@H](CO)[C@@H](O)[C@H](O)[C@H]1O)[C@](C)(O)C4 (stereo partly specified)
inactive: Potency [1] | Potency [2] | Potency [3]

CC(=O)O[C@@H]1[C@H](O[C@@H]2O[C@H](CO)[C@@H](O)[C@H](O)[C@H]2O)[C@@H](O[C@@H]2O[C@@H](C)[C@H](O)[C@@H](O[C@@H]3O[C@H](CO)[C@@H](O)[C@H](O)[C@H]3O)[C@H]2O)[C@H](OC(=O)[C@]23CCC(C)(C)C[C@H]2C2=CCC4[C@@]5(C)C[C@H](O)[C@H](O[C@@H]6O[C@H](C(=O)O)[C@@H](O)[C@H](O)[C@H]6O)[C@@](C)(C(=O)O)C5CC[C@@]4(C)[C@]2(C)CC3)O[C@@H]1C (stereo partly specified)
inactive: activity change, negative = inhibition [1] -1.12% [at 12.4 µM] | activity change, negative = viability loss [2] -4.25% [at 9.23 µM] | activity change, negative = cell killing [3] -3.72% [at 9.23 µM]

OCC(O)C(c1c[nH]c2ccccc12)c1c[nH]c2ccccc12 (stereo unspecified)
inactive: Potency [1] | Potency [2] | Potency [3]

Cc1sc(C)c(C(=O)NC2(c3ccc(C(=O)O)cc3)CC2)c1Cc1ccc(C(F)(F)F)cc1
inactive: Potency [1] | Potency [2] | Potency [3]

C[C@H]1CC[C@H]2[C@@H](C=C[C@@](C)(O)[C@]2(C)C(=O)CCO)C1
inactive: Potency [1] | Potency [2] | Potency [3]

O=C(O)c1cccc(C(=O)CCC2OC(n3cnc4c(=O)[nH]cnc43)C(O)C2O)c1 (stereo unspecified)
inactive: Potency [1] | Potency [2] | Potency [3]

CC(C)C1CCC(CO)=CC1/C=C(\CO)C(=O)OCC1(O)CCC(C(C)C)C2C=C(C(=O)O)COC(=O)C21 (stereo unspecified)
inactive: Potency [1] | Potency [2] | Potency [3]

COc1cc(C(=O)OC[C@@]2(O)CO[C@@H](O[C@H]3[C@H](Oc4ccc(O)cc4)O[C@H](CO)[C@@H](O)[C@@H]3O)[C@@H]2O)cc(OC)c1O
inactive: Potency [1] | Potency [2] | Potency [3]

COc1cccc(C)c1C(=O)O[C@@H]1C[C@H](O[C@H]2[C@H](O)C[C@H](O[C@@H]3CCC[C@H]4[C@H]3C=C[C@@H]3CCCC/C=C/[C@H]5C=C(C(=O)O)[C@@H](C)C[C@@]56OC(=O)C(=C6O)OC(=O)[C@@]34C)O[C@@H]2C)O[C@H](C)[C@H]1O
inactive: Potency [1] | activity change, negative = viability loss [2] -5.35% [at 9.23 µM] | activity change, negative = cell killing [3] -1.86% [at 9.23 µM]

C=C1CCC2C(C)(C)CCC[C@]2(C)[C@H]1CC/C(C)=C/C(=O)O (stereo partly specified)
inactive: Potency [1] | Potency [2] | Potency [3]

COc1ccc(/C=C/C(=O)O[C@@H]2[C@@H](OC(C)=O)[C@@H](OC(C)=O)[C@H](O[C@H]3[C@@H]4C=CO[C@@H](O[C@@H]5O[C@H](CO)[C@@H](O)[C@H](O)[C@H]5O)[C@@H]4[C@@]4(CO)O[C@@H]34)O[C@H]2C)cc1
inactive: Potency [1] | Potency [2] | Potency [3]

CC/C=C/C(O)C(O)C1=C(C)C(=O)C2(O1)C(=O)NC(OC)(C(=O)c1ccccc1)C2O (stereo unspecified)
inactive: Potency [1] | Potency [2] | Potency [3]

COc1cc(/C=C/C(=O)OC[C@H]2O[C@@H](OC3OC=C(C(=O)O)C4C(O)CC(C)(O)C34)[C@H](O)[C@@H](O)[C@@H]2O)cc(OC)c1O (stereo partly specified)
inactive: Potency [1] | Potency [2] | Potency [3]

C[C@@H]1O[C@@H](O[C@@H]2[C@@H](O)[C@H](O[C@H]3[C@H](O[C@H]4CC[C@@]5(C)C(CC[C@]6(C)C5CC=C5[C@@H]7CC(C)(C)CC[C@]7(C(=O)O[C@@H]7O[C@H](CO)[C@@H](O)[C@H](O)[C@H]7O)CC[C@]56C)C4(C)C)O[C@H](C(=O)O)[C@@H](O)[C@@H]3O)OC[C@H]2O)[C@H](O)[C@H](O)[C@H]1O (stereo partly specified)
inactive: Potency [1] | activity change, negative = viability loss [2] 2.27% [at 9.23 µM] | activity change, negative = cell killing [3] -1.93% [at 9.23 µM]

CC1OC(O[C@@H]2[C@@H](O)[C@H](OC(=O)[C@]34CCC(C)(C)C[C@H]3C3=CCC5[C@@]6(C)CC[C@H](O[C@@H]7O[C@H](C(=O)O)[C@@H](O)[C@H](O[C@@H]8OC[C@@H](O)[C@H](O)[C@H]8O)[C@H]7O[C@@H]7O[C@H](CO)[C@H](O)[C@H](O)[C@H]7O)[C@@](C)(C=O)C6CC[C@@]5(C)[C@]3(C)C[C@H]4O)O[C@H](C)[C@@H]2OC2OC(C)C(OC3OCC(O)C(O)C3O)C(O)C2O)C(O)C(O)C1O (stereo partly specified)
inactive: activity change, negative = inhibition [1] 3.33% [at 12.4 µM] | activity change, negative = viability loss [2] -4.28% [at 9.23 µM] | activity change, negative = cell killing [3] -13.7% [at 9.23 µM]

CC1(C)CCC[C@@]2(C)[C@H]1[C@H](O)C=C(CO)[C@]2(O)CO
inactive: Potency [1] | Potency [2] | Potency [3]

CC1=CCC[C@@H]2[C@](CCc3ccoc3)(C(=O)O)[C@H](C)CC[C@@]12C
inactive: Potency [1] | Potency [2] | Potency [3]

CC1CCC2(C(=O)OC3OC(CO)C(O)C(O)C3O)CCC3(C)C(=CCC4C5(C)CCC(O)C(C)(CO)C5CCC43C)C2C1(C)O (stereo unspecified)
inactive: Potency [1] | Potency [2] | Potency [3]

CCc1cc(CC[C@]2(C3CCCC3)CC(O)=C(Cc3nc4nc(C)cc(C)n4n3)C(=O)O2)cc(CC)n1
inactive: Potency [1] | Potency [2] | Potency [3]

C=C(C)C1CCC2(C(=O)OC3OC(COC4OC(CO)C(O)C(O)C4O)C(OC4OC(C)C(O)C(O)C4O)C(O)C3O)CCC3(C(=O)O)C(CCC4C5(C)CCC(=O)C(C)(C)C5CCC43C)C12 (stereo unspecified)
inactive: Potency [1] | outcome [2] inactive [at 9.23 µM] | outcome [3] inactive [at 9.23 µM]
